Assay results: ChEMBL document CHEMBL3433997, “St. Jude Leishmania screening dataset” (2016)

Each molecule was assayed against Solute carrier family 2, facilitated glucose transporter member 1 (Homo sapiens) (UniProt P11166) (assay: ST_JUDE_LEISH: Cytotoxicity at 2uM final concentration against transgenic Leishmania Mexicana promastigotes LmGLUT1 that are glucose transport deficient and complemented with the human glucose transporter GLUT1. Activity is measured by DNA content using SYBR green in vitro).
Sequence of Solute carrier family 2, facilitated glucose transporter member 1 (Homo sapiens) (P11166 whole entry): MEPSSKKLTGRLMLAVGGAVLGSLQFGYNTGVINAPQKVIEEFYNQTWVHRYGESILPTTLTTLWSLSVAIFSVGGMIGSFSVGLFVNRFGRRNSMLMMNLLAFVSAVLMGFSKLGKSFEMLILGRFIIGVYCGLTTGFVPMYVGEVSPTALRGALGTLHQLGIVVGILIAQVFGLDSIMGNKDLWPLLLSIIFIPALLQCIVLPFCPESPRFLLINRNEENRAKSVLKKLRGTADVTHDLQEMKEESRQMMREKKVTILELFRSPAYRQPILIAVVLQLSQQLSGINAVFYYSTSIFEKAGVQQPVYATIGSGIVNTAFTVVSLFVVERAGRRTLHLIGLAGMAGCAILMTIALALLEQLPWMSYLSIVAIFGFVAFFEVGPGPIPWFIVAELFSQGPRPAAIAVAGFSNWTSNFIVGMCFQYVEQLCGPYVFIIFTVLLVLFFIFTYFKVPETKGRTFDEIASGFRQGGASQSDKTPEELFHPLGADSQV
Format: functional

Question: Which inhibition does the source give for O=C(/C=C/c1ccc(C(F)(F)F)cc1)NCCCCCN1CCC(c2c[nH]c3ccccc23)CC1 here?
Answer: -1.24%

Question: For O=C(Nc1ccc(NC2=NCCN2)cc1)c1ccc(C(=O)Nc2ccc(NC3=NCCN3)cc2)cc1, which inhibition is on record?
Answer: 17.6%

Question: With O=C(Nc1ccc(C(=O)N2CCN(CCN3CCN(c4cccc(C(F)(F)F)c4)CC3)CC2)cc1)c1ccc(C(F)(F)F)cc1 as the molecule, how does the inhibition read?
Answer: 2.54%

Question: How did the inhibition turn out when CCCCOc1c(CNCCCCCCNCc2ccc3ccccc3c2OCCCC)ccc2ccccc12 was run?
Answer: 99.5%

Question: For CCCCOc1ccc(C(=O)C(CCC(CNC(C)(C)C)C(=O)c2ccc(OCCCC)cc2)CNC(C)(C)C)cc1 (stereo not given), which inhibition is on record?
Answer: 43.9%

Question: Which inhibition does the source give for CN(C)CCN(C)Cc1ccc(-c2ccc3c(Nc4ccc(Oc5ccccn5)cc4)ccnc3c2)o1 here?
Answer: -2.89%

Question: How did the inhibition turn out when O=C1OC2(CN1CC1CCN(Cc3ccc(O)cc3Cl)C1)c1ccccc1-c1ccccc12 (stereo not given) was run?
Answer: 0.5%

Question: With CC(C)(C)c1ccc(C(=O)NC2CCC(CCN3CCc4ccc(S(C)(=O)=O)cc4CC3)CC2)cc1C(F)(F)F (stereo not given) as the molecule, how does the inhibition read?
Answer: 1.87%

Question: CC1(C)N=C(N)N=C(N)C1c1ccc(Cl)c(Cl)c1 (stereo not given) was tested. Which inhibition did it give?
Answer: 0.69%

Question: Which inhibition does the source give for FC(F)(F)c1ccc2[nH]c(-c3ccc(-c4cccc(CNCc5ccccc5)c4)s3)nc2c1 here?
Answer: 2.04%

Question: COc1cccc(CNC(=O)NC2CCN(c3ccnc(Nc4ccc(F)cc4)n3)C2)c1 (stereo not given) was tested. Which inhibition did it give?
Answer: -1.2%

Question: CCN(CC)CCCC(C)Nc1ccnc2cc(Cl)ccc12 (stereo not given) was tested. Which inhibition did it give?
Answer: 1.44%

Question: For O=[N+]([O-])c1cccc(CNCC2CCC(CNCc3cccc([N+](=O)[O-])c3)CC2)c1 (stereo not given), which inhibition is on record?
Answer: 2.25%

Question: O=C(NC(c1ccc(Cl)cc1)c1ccc2cccnc2c1O)c1ccccc1 (stereo not given) was tested. Which inhibition did it give?
Answer: 0.27%

Question: With O=C(N[C@@H](CC1CCCCC1)C(=O)NCCN1CCOCC1)c1ccc(O)c(-c2ccc(Cl)c(Cl)c2)c1 as the molecule, how does the inhibition read?
Answer: -0.52%

Question: With COc1cc2c(cc1C(F)(F)F)N(C(=O)Nc1cc(F)cc(-c3cncnc3)c1)CC2 as the molecule, how does the inhibition read?
Answer: 11.6%

Question: How did the inhibition turn out when Cc1cccc2c1NC(=O)/C2=N/NC(=S)N(C)C was run?
Answer: 1.53%

Question: NC(=O)c1ccsc1NC(=O)CNC(c1ccc(F)cc1)c1cccs1 (stereo not given) was tested. Which inhibition did it give?
Answer: 2.48%

Question: With O=C(Nc1cccc(-c2csc(-c3nc4ccccc4[nH]3)c2)c1)c1ccncc1 as the molecule, how does the inhibition read?
Answer: 11.6%

Question: How did the inhibition turn out when COc1ccc2ccccc2c1CNCC1CCN(CC2CCCCC2)CC1 was run?
Answer: 1.54%

Question: Which inhibition does the source give for CCCNC(=O)c1cncc(-c2ccc(CNCCCc3ccccc3)cc2)c1 here?
Answer: 1.92%

Question: How did the inhibition turn out when Cc1cccc2nc(-c3ccc(-c4ccc(CN5CCN(C6CCN(C)CC6)CC5)cc4)s3)[nH]c12 was run?
Answer: 0.65%

Question: Which inhibition does the source give for CCn1c(Sc2ccc(C#N)c([N+](=O)[O-])c2)nnc1-c1ccc(Cl)cc1 here?
Answer: 3.57%

Question: Fc1ccc(Nc2ccnc3cc(-c4ccc(CNCCN5CCOCC5)o4)ccc23)c(Cl)c1 was tested. Which inhibition did it give?
Answer: 2.04%

Question: With COc1cc(-c2nc3ccc(N4CCN(C)CC4)cc3[nH]2)cc(OC)c1OC as the molecule, how does the inhibition read?
Answer: 2.08%

These molecules were tested against Hexose transporter 1 (Plasmodium falciparum) (UniProt O97467) (assay: ST_JUDE_LEISH: Cytotoxicity at 2uM final concentration against transgenic Leishmania Mexicana promastigotes LmPfHT that are glucose transport deficient and complemented with the Plasmodium falciparum hexose transporter. Activity is measured by DNA content using SYBR green in vitro).
Format: functional

Question: How did the inhibition turn out when O=C(Nc1ccc2c(c1)CNCC2)c1ccc(-c2ccc(Cl)cc2)cc1 was run?
Answer: 95.6%

Question: How did the inhibition turn out when COc1ccc(NC(=O)c2ccc(OCCCCCCCOc3ccc(C(=O)Nc4ccc(OC)c(N5CCN(C)CC5)c4)cc3)cc2)cc1N1CCN(C)CC1 was run?
Answer: 0.63%

Question: With CCn1c(-c2nonc2N)nc2cnc(Oc3cccc(NC(=O)c4ccc(OCCN5CCCC5)cc4)c3)cc21 as the molecule, how does the inhibition read?
Answer: 9.98%

Question: CCOc1cc(C(=O)NCc2ccc(Cl)c(Cl)c2)ccc1-c1nc2cc(Cl)ccc2[nH]1 was tested. Which inhibition did it give?
Answer: 2.33%

Question: Which inhibition does the source give for Cc1ccc(Cn2nc(Cl)c(N3CCCNCC3)cc2=O)cc1NC(=O)Nc1ccc(-c2ccccc2)cc1 here?
Answer: 1.72%

Question: Which inhibition does the source give for O=C(OCC1CCN(Cc2ccccc2)C1)c1ccc(Cl)cc1 (stereo not given) here?
Answer: 1.6%

Question: Cc1ccc(NC(=O)NCCCCCN2CCC(c3c[nH]c4ccccc34)CC2)cc1I was tested. Which inhibition did it give?
Answer: 3.64%

Question: How did the inhibition turn out when O=C(Nc1cccc(Cl)c1Cl)NC1CCN(Cc2cccc(O)c2)CC1 was run?
Answer: 2.13%

Question: O=C(NCc1ccccc1)c1ccc(C(=O)NCC2CNCCO2)cc1 (stereo not given) was tested. Which inhibition did it give?
Answer: 6.24%

Question: With CC(C)C(C)(C#N)NC(=O)CSc1nc2ccc([N+](=O)[O-])cc2s1 (stereo not given) as the molecule, how does the inhibition read?
Answer: 0.01%

Question: With COC(=O)c1cccc(CNCc2ccc(-c3ccc(-c4nc5cc(F)ccc5[nH]4)cc3)cc2)c1 as the molecule, how does the inhibition read?
Answer: 6.26%

Question: For Cc1nc2ccc(-c3ccc(OC(F)(F)F)cc3)cc2c(O)c1C#N, which inhibition is on record?
Answer: 0.11%

Question: How did the inhibition turn out when COc1cc2nc(NCCc3ccccc3)nc(NCc3cc(C)no3)c2cc1OC was run?
Answer: 4.61%

Question: With Cc1ccc(C(=O)Nc2ccc(OC3CCN(CCC(C)C)C3)c(Cl)c2)cc1 (stereo not given) as the molecule, how does the inhibition read?
Answer: 4.8%

Question: Which inhibition does the source give for O=C(c1ccc(F)c2ccccc12)N1CCc2cc3nccc(N4CCN5CCC[C@H]5C4)c3cc21 here?
Answer: 1.16%

Question: Which inhibition does the source give for O=C(/C=C/c1ccc(C(F)(F)F)cc1)NCCCCCN1CCC(c2c[nH]c3ccccc23)CC1 here?
Answer: -1.37%

Question: For O=C(Nc1ccc(NC2=NCCN2)cc1)c1ccc(C(=O)Nc2ccc(NC3=NCCN3)cc2)cc1, which inhibition is on record?
Answer: 18.1%

Question: How did the inhibition turn out when O=C(Nc1ccc(C(=O)N2CCN(CCN3CCN(c4cccc(C(F)(F)F)c4)CC3)CC2)cc1)c1ccc(C(F)(F)F)cc1 was run?
Answer: 2.63%

Question: With CCCCOc1c(CNCCCCCCNCc2ccc3ccccc3c2OCCCC)ccc2ccccc12 as the molecule, how does the inhibition read?
Answer: 49.1%

Question: Which inhibition does the source give for CCCCOc1ccc(C(=O)C(CCC(CNC(C)(C)C)C(=O)c2ccc(OCCCC)cc2)CNC(C)(C)C)cc1 (stereo not given) here?
Answer: 12.2%

Question: CN(C)CCN(C)Cc1ccc(-c2ccc3c(Nc4ccc(Oc5ccccn5)cc4)ccnc3c2)o1 was tested. Which inhibition did it give?
Answer: -0.77%

Question: How did the inhibition turn out when O=C1OC2(CN1CC1CCN(Cc3ccc(O)cc3Cl)C1)c1ccccc1-c1ccccc12 (stereo not given) was run?
Answer: -2.55%

Question: With CC(C)(C)c1ccc(C(=O)NC2CCC(CCN3CCc4ccc(S(C)(=O)=O)cc4CC3)CC2)cc1C(F)(F)F (stereo not given) as the molecule, how does the inhibition read?
Answer: 2.06%

Question: CC1(C)N=C(N)N=C(N)C1c1ccc(Cl)c(Cl)c1 (stereo not given) was tested. Which inhibition did it give?
Answer: 2.94%

Question: With FC(F)(F)c1ccc2[nH]c(-c3ccc(-c4cccc(CNCc5ccccc5)c4)s3)nc2c1 as the molecule, how does the inhibition read?
Answer: 0.97%

Question: With COc1cccc(CNC(=O)NC2CCN(c3ccnc(Nc4ccc(F)cc4)n3)C2)c1 (stereo not given) as the molecule, how does the inhibition read?
Answer: -0.35%

Question: Which inhibition does the source give for CCN(CC)CCCC(C)Nc1ccnc2cc(Cl)ccc12 (stereo not given) here?
Answer: 1.5%

Question: With O=[N+]([O-])c1cccc(CNCC2CCC(CNCc3cccc([N+](=O)[O-])c3)CC2)c1 (stereo not given) as the molecule, how does the inhibition read?
Answer: -2.59%

Question: Which inhibition does the source give for O=C(NC(c1ccc(Cl)cc1)c1ccc2cccnc2c1O)c1ccccc1 (stereo not given) here?
Answer: -0.02%

Question: With O=C(N[C@@H](CC1CCCCC1)C(=O)NCCN1CCOCC1)c1ccc(O)c(-c2ccc(Cl)c(Cl)c2)c1 as the molecule, how does the inhibition read?
Answer: 1.41%

Question: For COc1cc2c(cc1C(F)(F)F)N(C(=O)Nc1cc(F)cc(-c3cncnc3)c1)CC2, which inhibition is on record?
Answer: 1.94%

Question: Which inhibition does the source give for Cc1cccc2c1NC(=O)/C2=N/NC(=S)N(C)C here?
Answer: 4.53%

Question: For NC(=O)c1ccsc1NC(=O)CNC(c1ccc(F)cc1)c1cccs1 (stereo not given), which inhibition is on record?
Answer: 2.01%

Question: With O=C(Nc1cccc(-c2csc(-c3nc4ccccc4[nH]3)c2)c1)c1ccncc1 as the molecule, how does the inhibition read?
Answer: 8.89%

Question: For COc1ccc2ccccc2c1CNCC1CCN(CC2CCCCC2)CC1, which inhibition is on record?
Answer: -0.57%

Question: Which inhibition does the source give for CCCNC(=O)c1cncc(-c2ccc(CNCCCc3ccccc3)cc2)c1 here?
Answer: 1.6%

Question: With Cc1cccc2nc(-c3ccc(-c4ccc(CN5CCN(C6CCN(C)CC6)CC5)cc4)s3)[nH]c12 as the molecule, how does the inhibition read?
Answer: 1.2%

Question: For CCn1c(Sc2ccc(C#N)c([N+](=O)[O-])c2)nnc1-c1ccc(Cl)cc1, which inhibition is on record?
Answer: 3.08%

Question: For Fc1ccc(Nc2ccnc3cc(-c4ccc(CNCCN5CCOCC5)o4)ccc23)c(Cl)c1, which inhibition is on record?
Answer: 2.02%

Question: Which inhibition does the source give for COc1cc(-c2nc3ccc(N4CCN(C)CC4)cc3[nH]2)cc(OC)c1OC here?
Answer: 2.62%
